Results taken from the supplement of paper PMC10849652.
Targets with a hit are over-represented here; the source holds about 8,800 in all. About 0.5% of all pairs of compound and target were hits.

Legend:
Test in all cases: log2 fold change, soluble protein after heating vs DMSO (PISA); higher = thermal stabilisation; K562 lysate, 10 uM; active = over 0.2 and 3.5 SD of the protein, either way, in both replicates (recomputed)
ibrutinib = compound: C=CC(=O)N1CCC[C@@H](n2nc(-c3ccc(Oc4ccccc4)cc3)c3c(N)ncnc32)C1 [ibrutinib]
In short: (§1)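 K562 pellets were dounce-homogenised in PBS pH 7.4 containing 1 mM MgCl2, and the crude extract, at 1 mg/mL protein, was exposed to 10 μM compound for 30 min. Aliquots were heated for 3 min across 48°C-58°C, pooled, brought to 0.5% NP-40 at 4°C and spun at 21,000xg for 90 min, with the supernatant taken as soluble protein. TMTpro 16plex LC-MS/MS with equalised channel sums quantified that protein. Values are log-two fold changes in thermal stability relative to solvent controls, taken from duplicates.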

[1] = compound: CC(=O)c1cnc2ccc(-c3cc(Cl)c(O)c(Cl)c3)nc2c1N[C@H]1CC[C@H](CN(C)C)CC1
In short: as §1

ralimetinib = compound: CC(C)(C)Cn1c(N)nc2ccc(-c3[nH]c(C(C)(C)C)nc3-c3ccc(F)cc3)nc21 [ralimetinib]
In short: as §1

[2] = compound: CC(C)(O)CC(=O)NCCn1ccc2ncnc(Nc3ccc(Oc4cccc(C(F)(F)F)c4)c(Cl)c3)c21
In short: as §1

[3] = compound: CC(C)C1=C2N=C(C=C(N2N=C1)NCC3=CC=CC=C3)NCCCCCCN
In short: as §1

[4] = compound: CC1=C(C(CC(=O)N1)C2=CC=C(C=C2)C(F)(F)F)C(=O)NC3=C(C=C4C(=C3)C=NN4)F
In short: as §1

[5] = compound: CC1=C(C2=C(C=C1)C(=O)C3=CC=CC=C3N2CCCN)C
In short: as §1

[6] = compound: CC1=C(C=C(C=C1)NC(=O)C2=CC(=CC=C2)C(C)(C)C#N)NC3=CC4=C(C=C3)N=CN(C4=O)C
In short: as §1

[7] = compound: CC1=C(C=C(C=C1)NC(=O)C2=CC(=CC=C2)N(C)C)NC(=O)C3=CC=C(C=C3)O
In short: as §1

[8] = compound: CC1=CC=C(C=C1)SC2=C3C=C(SC3=CN=C2)C(=O)N
In short: as §1

Measured: log2 fold change

NMT1 (UniProt P30419)
inactive: ibrutinib -0.045 | [1] 0.005 | ralimetinib -0.001 | [2] 0.014 | [3] 0.022 | [4] -0.011 | [5] -0.009 | [6] -0.01 | [7] 0.017 | [8] 0.001

NDUFA4 (UniProt O00483)
inactive: ibrutinib 0.007 | [1] 0.199 | ralimetinib 0.022 | [2] 0.03 | [3] -0.068 | [4] -0.045 | [5] -0.036 | [6] -0.058 | [7] 0.009 | [8] -0.199

NIPBL (UniProt Q6KC79)
Sequence of UniProt Q6KC79 (Q6KC79 whole entry, looked up): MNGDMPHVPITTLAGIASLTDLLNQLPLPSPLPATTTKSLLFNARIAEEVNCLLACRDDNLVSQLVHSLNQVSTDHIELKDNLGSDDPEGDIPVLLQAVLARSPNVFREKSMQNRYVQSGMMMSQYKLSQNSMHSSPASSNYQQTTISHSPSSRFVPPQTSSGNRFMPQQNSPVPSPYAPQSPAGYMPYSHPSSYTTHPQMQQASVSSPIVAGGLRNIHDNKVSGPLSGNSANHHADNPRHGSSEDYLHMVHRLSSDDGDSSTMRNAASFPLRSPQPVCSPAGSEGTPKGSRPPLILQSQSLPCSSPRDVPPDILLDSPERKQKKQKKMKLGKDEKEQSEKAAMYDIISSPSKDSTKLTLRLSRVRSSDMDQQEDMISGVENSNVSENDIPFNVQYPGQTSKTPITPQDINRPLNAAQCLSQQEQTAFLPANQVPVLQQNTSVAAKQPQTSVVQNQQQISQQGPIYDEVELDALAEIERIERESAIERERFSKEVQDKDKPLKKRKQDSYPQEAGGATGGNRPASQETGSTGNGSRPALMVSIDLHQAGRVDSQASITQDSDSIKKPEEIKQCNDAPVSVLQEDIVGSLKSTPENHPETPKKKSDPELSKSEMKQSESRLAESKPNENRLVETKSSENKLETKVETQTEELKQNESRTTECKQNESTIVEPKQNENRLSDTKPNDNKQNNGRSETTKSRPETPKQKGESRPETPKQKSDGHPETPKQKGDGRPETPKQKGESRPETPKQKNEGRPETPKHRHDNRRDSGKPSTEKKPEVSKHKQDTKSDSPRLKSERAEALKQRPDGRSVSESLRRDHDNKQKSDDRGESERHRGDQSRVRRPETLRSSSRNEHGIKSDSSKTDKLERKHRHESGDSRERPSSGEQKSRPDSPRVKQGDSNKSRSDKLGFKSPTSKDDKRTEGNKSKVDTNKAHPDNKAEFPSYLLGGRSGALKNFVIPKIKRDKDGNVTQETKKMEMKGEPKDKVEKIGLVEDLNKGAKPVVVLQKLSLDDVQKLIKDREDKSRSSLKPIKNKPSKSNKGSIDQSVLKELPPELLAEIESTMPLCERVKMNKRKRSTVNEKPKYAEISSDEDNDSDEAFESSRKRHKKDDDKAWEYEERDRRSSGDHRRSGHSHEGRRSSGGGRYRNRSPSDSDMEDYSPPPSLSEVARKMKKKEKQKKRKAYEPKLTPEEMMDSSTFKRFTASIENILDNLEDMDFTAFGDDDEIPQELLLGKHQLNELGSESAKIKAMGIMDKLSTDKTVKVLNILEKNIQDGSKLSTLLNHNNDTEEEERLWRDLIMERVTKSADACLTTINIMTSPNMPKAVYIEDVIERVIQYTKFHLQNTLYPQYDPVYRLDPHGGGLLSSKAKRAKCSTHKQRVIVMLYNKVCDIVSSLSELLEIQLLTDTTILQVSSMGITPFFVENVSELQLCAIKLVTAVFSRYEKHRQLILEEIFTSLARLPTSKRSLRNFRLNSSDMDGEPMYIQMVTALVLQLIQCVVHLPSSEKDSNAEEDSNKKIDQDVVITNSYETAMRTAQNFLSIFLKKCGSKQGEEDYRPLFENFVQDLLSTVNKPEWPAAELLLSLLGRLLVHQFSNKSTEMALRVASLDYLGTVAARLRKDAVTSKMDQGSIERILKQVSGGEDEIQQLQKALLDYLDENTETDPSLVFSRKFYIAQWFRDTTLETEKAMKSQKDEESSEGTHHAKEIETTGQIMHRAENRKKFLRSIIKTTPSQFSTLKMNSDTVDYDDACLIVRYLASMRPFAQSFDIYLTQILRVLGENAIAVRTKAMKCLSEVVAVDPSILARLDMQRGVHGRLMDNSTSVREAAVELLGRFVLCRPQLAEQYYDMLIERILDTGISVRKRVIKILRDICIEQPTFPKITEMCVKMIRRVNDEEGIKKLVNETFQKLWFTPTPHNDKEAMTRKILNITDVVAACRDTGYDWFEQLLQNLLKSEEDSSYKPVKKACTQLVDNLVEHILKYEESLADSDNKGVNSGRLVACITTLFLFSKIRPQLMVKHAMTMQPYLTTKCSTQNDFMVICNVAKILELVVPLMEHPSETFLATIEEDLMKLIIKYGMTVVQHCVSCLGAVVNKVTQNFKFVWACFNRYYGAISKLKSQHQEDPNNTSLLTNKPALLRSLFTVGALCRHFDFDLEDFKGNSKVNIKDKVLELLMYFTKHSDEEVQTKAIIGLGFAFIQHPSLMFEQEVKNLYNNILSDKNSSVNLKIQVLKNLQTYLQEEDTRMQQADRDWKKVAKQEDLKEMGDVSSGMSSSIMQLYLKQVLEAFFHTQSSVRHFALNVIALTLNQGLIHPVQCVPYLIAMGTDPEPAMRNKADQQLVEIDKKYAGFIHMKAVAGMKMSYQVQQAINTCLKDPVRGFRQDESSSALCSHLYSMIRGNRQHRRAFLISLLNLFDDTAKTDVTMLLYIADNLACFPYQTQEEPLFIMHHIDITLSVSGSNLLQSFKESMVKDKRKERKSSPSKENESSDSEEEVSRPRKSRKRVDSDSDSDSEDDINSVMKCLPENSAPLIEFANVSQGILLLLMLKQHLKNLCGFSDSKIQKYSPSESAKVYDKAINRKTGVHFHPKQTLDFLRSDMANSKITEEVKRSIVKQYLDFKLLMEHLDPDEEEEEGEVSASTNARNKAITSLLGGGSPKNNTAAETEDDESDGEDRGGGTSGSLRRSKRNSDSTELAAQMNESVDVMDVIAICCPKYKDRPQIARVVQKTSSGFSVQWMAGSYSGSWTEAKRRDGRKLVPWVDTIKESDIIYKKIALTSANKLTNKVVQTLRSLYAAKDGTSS
inactive: ibrutinib 0.026 | [1] 0.008 | ralimetinib 0.035 | [2] -0.016 | [3] 0.036 | [4] 0.007 | [5] -0.025 | [6] -0.03 | [7] -0.044 | [8] 0.021

MTHFD1L (UniProt B7ZM99)
inactive: ibrutinib -0.034 | [1] -0.014 | ralimetinib 0.004 | [2] 0.011 | [3] -0.007 | [4] -0.005 | [5] -0.006 | [6] 0.033 | [7] 0.02 | [8] -0.023

NUDT4 isoform 2 (UniProt Q9NZJ9)
inactive: ibrutinib -0.006 | [1] 0.002 | ralimetinib 0.035 | [2] -0.044 | [3] -0.006 | [4] 0.016 | [5] -0.054 | [6] 0.034 | [7] 0.024 | [8] -0.024

NNMT (UniProt P40261)
inactive: ibrutinib -0.026 | [1] -0.037 | ralimetinib 0.011 | [2] -0.019 | [3] -0.05 | [4] -0.053 | [5] 0.026 | [6] 0.06 | [7] 0.016 | [8] -0.034

MYCBP2 (UniProt O75592)
inactive: ibrutinib 0.014 | [1] -0.027 | ralimetinib 0.033 | [2] -0.085 | [3] 0.014 | [4] 0.016 | [5] -0.028 | [6] 0.028 | [7] 0.036 | [8] -0.033

NEBL isoform 2 (UniProt O76041)
inactive: ibrutinib -0.04 | [1] 0.015 | ralimetinib -0.038 | [2] 0.027 | [3] 0.027 | [4] -0.012 | [5] -0.028 | [6] 0 | [7] 0.011 | [8] -0.013

MVB12A (UniProt Q96EY5)
inactive: ibrutinib 0.049 | [1] 0.009 | ralimetinib -0.008 | [2] 0.001 | [3] -0.003 | [4] -0.015 | [5] 0.033 | [6] -0.015 | [7] 0.043 | [8] 0.02

NSL1 (UniProt Q96IY1)
inactive: ibrutinib -0.019 | [1] -0.002 | ralimetinib 0.003 | [2] -0.052 | [3] 0.011 | [4] -0.066 | [5] 0.023 | [6] 0.009 | [7] 0.008 | [8] 0.036

NCOR1 (UniProt O75376)
inactive: ibrutinib 0.002 | [1] 0.015 | ralimetinib 0.021 | [2] -0.033 | [3] 0.014 | [4] 0.026 | [5] -0.026 | [6] 0 | [7] -0.006 | [8] -0.005

NOSTRIN (UniProt Q8IVI9)
Sequence of UniProt Q8IVI9 (Q8IVI9 whole entry, looked up): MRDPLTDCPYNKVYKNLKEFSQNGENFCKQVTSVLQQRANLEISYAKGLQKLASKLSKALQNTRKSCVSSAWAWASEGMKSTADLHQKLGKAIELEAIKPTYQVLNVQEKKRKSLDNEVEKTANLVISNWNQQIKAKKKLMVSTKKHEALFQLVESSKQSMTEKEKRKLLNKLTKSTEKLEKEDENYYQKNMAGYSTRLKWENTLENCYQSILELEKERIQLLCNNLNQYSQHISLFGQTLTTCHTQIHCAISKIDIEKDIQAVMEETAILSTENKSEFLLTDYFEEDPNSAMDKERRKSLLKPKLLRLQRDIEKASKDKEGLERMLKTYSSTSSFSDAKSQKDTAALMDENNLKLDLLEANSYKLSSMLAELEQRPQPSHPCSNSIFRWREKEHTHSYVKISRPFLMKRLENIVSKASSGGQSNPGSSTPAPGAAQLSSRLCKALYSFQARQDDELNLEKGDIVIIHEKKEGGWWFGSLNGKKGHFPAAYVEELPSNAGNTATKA
inactive: ibrutinib 0.025 | [1] -0.009 | ralimetinib 0.012 | [2] -0.041 | [3] -0.125 | [4] -0.032 | [5] -0.039 | [6] -0.019 | [7] 0.088 | [8] 0.012

NR2F2 (UniProt P24468)
Sequence of UniProt P24468 (P24468 whole entry, looked up): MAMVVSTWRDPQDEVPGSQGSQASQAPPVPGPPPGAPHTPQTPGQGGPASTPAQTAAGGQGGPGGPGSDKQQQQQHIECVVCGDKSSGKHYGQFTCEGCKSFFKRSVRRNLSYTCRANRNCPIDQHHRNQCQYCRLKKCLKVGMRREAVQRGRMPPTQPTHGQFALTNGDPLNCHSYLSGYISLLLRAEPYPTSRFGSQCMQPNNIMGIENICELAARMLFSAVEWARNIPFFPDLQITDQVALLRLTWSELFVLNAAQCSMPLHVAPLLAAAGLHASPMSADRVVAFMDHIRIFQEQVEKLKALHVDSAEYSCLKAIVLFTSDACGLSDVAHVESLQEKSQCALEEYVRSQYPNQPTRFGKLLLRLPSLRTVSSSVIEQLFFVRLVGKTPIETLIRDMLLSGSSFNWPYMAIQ
inactive: ibrutinib 0.007 | [1] -0.09 | ralimetinib -0.006 | [2] -0.069 | [3] -0.067 | [4] 0.097 | [5] 0.032 | [6] -0.031 | [7] 0.065 | [8] -0.042

MTA1 (UniProt Q13330)
inactive: ibrutinib -0.018 | [1] -0.025 | ralimetinib 0.001 | [2] 0.006 | [3] -0.007 | [4] -0.004 | [5] 0 | [6] -0.008 | [7] 0.034 | [8] -0.018

NQO1 (UniProt P15559)
Sequence of UniProt P15559 (P15559 whole entry, looked up): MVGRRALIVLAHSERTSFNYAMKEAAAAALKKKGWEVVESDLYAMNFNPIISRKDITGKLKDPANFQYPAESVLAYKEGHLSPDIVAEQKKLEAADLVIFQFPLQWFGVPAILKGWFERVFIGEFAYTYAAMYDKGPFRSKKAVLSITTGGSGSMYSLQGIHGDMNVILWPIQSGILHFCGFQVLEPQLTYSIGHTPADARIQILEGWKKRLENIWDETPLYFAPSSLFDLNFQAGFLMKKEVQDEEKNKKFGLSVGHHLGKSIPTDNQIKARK
inactive: ibrutinib 0.009 | [1] -0.003 | ralimetinib 0.033 | [2] 0.081 | [3] -0.009 | [4] 0.001 | [5] 0.159 | [6] 0.038 | [7] -0.025 | [8] 0.067

NELFCD (UniProt Q8IXH7)
Sequence of UniProt Q8IXH7 (Q8IXH7 whole entry, looked up): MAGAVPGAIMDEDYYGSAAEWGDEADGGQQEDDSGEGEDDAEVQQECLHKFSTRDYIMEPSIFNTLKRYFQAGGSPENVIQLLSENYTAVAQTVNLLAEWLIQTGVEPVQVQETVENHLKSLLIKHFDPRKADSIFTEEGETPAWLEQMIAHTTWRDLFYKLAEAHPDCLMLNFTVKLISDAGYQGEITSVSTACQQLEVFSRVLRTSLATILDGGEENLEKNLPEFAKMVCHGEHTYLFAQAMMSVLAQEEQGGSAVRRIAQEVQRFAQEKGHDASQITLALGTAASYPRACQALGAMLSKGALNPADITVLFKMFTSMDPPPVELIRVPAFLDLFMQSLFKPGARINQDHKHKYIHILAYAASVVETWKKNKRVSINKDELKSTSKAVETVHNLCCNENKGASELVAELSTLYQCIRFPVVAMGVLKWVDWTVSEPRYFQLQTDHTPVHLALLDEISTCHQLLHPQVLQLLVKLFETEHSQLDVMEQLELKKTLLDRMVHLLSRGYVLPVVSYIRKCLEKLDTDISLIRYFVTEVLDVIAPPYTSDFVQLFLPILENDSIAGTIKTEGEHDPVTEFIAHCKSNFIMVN
inactive: ibrutinib 0.039 | [1] 0.013 | ralimetinib 0.019 | [2] -0.043 | [3] 0.009 | [4] 0.007 | [5] 0.013 | [6] 0.011 | [7] 0.049 | [8] -0.02

OCRL (UniProt Q01968)
inactive: ibrutinib 0.051 | [1] -0.038 | ralimetinib -0.016 | [2] 0.016 | [3] 0.044 | [4] 0.013 | [5] 0.036 | [6] 0.022 | [7] -0.002 | [8] 0.033

PAN2 isoform 2 (UniProt Q504Q3)
inactive: ibrutinib -0.141 | [1] 0.036 | ralimetinib 0.022 | [2] -0.022 | [3] -0.025 | [4] 0.022 | [5] 0.015 | [6] 0.012 | [7] -0.038 | [8] 0.027

NAT1 (UniProt P18440)
inactive: ibrutinib -0.089 | [1] -0.039 | ralimetinib 0.062 | [2] 0.019 | [3] -0.035 | [4] -0.001 | [5] -0.048 | [6] 0.034 | [7] 0.009 | [8] 0.052

NFKBIB (UniProt Q15653)
inactive: ibrutinib -0.034 | [1] -0.037 | ralimetinib 0.048 | [2] -0.008 | [3] -0.029 | [4] -0.012 | [5] 0 | [6] 0.033 | [7] 0.06 | [8] -0.037

NEBL (UniProt O76041)
inactive: ibrutinib 0.087 | [1] 0.052 | ralimetinib 0.009 | [2] -0.003 | [3] -0.015 | [4] -0.037 | [5] -0.061 | [6] -0.006 | [7] -0.012 | [8] -0.025

PAIP2 (UniProt Q9BPZ3)
inactive: ibrutinib 0.145 | [1] 0.012 | ralimetinib -0.05 | [2] -0.006 | [3] 0.006 | [4] 0.015 | [5] 0.028 | [6] 0.01 | [7] -0.003 | [8] -0.008

MYCBP (UniProt Q99417)
inactive: ibrutinib 0.188 | [1] -0.009 | ralimetinib 0.021 | [2] -0.04 | [3] 0.002 | [4] -0.007 | [5] -0.017 | [6] 0.032 | [7] -0.002 | [8] -0.009

NUMB (UniProt P49757)
inactive: ibrutinib 0.03 | [1] 0.005 | ralimetinib 0.021 | [2] -0.055 | [3] 0.003 | [4] -0.007 | [5] -0.015 | [6] 0.081 | [7] 0.004 | [8] -0.005

OGFR (UniProt Q9NZT2)
inactive: ibrutinib -0.012 | [1] 0.02 | ralimetinib 0.007 | [2] -0.011 | [3] -0.008 | [4] 0.001 | [5] -0.016 | [6] -0.027 | [7] -0.003 | [8] 0.002

NF1 (UniProt P21359)
inactive: ibrutinib 0.018 | [1] 0.02 | ralimetinib 0.07 | [2] -0.03 | [3] -0.009 | [4] 0.004 | [5] -0.02 | [6] 0.041 | [7] 0.007 | [8] -0.032

MYO9A isoform 4 (UniProt B2RTY4)
inactive: ibrutinib -0.057 | [1] 0.016 | ralimetinib 0.022 | [2] 0.068 | [3] 0.03 | [4] -0.031 | [5] -0.142 | [6] -0.037 | [7] 0.043 | [8] -0.005

NARF (UniProt Q9UHQ1)
Sequence of UniProt Q9UHQ1 (Q9UHQ1 whole entry, looked up): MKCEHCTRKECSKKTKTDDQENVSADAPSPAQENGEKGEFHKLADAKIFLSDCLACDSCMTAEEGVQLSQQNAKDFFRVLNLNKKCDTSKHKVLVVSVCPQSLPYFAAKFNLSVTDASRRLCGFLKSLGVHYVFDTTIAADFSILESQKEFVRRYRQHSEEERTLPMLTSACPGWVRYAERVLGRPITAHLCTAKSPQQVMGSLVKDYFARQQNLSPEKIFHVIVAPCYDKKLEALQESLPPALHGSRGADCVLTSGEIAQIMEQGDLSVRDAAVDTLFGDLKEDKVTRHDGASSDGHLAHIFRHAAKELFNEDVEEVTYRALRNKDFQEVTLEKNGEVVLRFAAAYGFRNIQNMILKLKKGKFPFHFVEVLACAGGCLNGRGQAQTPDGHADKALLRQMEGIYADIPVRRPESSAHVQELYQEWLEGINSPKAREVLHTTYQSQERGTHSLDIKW
inactive: ibrutinib 0.004 | [1] 0.044 | ralimetinib -0.007 | [2] -0.013 | [3] -0.013 | [4] -0.007 | [5] -0.011 | [6] -0.013 | [7] -0.008 | [8] -0.113

NCAPD3 (UniProt P42695)
inactive: ibrutinib 0.001 | [1] -0.017 | ralimetinib 0.043 | [2] -0.019 | [3] -0.008 | [4] 0.007 | [5] -0.024 | [6] -0.012 | [7] 0.036 | [8] -0.012

MYO1D (UniProt O94832)
inactive: ibrutinib -0.016 | [1] -0.012 | ralimetinib 0.04 | [2] 0.003 | [3] 0.018 | [4] -0.021 | [5] -0.009 | [6] -0.014 | [7] 0.01 | [8] 0.031
